# Values without a mark were called inactive. Results filed as inconclusive are left out. Entries that show only a call come without a potency. Calls of active or inactive are those of the source. Unless noted, calls come from the whole dose curve; as a rule, active = well fitted curve in the direction sought with a large enough effect; inconclusive = small, poorly fitted or top-dose-only effect, or another doubt; inactive = no such curve, though single readings can be large; an effect the other way counts as inactive or inconclusive.
# Key:
# [1] = molecular target: Rap guanine nucleotide exchange factor 3 (Homo sapiens) (UniProt O95398); experiment: Confirmatory qHTS for antagonist of cAMP-regulated guanine nucleotide exchange factor 3 (EPAC1) (AID 1645880); settings: EPAC1 Rap1B-BODIPY-GDP exchange, fluorescence; activity, negative = inhibition: at 115 µM (top of the series); note: nearly all actives have a fitted effect of over 55% in size; note: potency is the fitted concentration of half-maximal effect
# In short: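 Nucleotide exchange uses 100 nM EPAC1, 250 nM RAP1B-BODIPY-GDP and 50 uM GDP, with compounds in a concentration-titration series. After 5 min at room temperature, fluorescence (480 nm ex/540 nm em) is read every 5 min for 30 min. Data are normalized to control ATA and DMSO.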
# [2] = molecular target: Rap guanine nucleotide exchange factor 3 (Homo sapiens) (UniProt O95398); experiment: Confirmatory qHTS for agonist of cAMP-regulated guanine nucleotide exchange factor 3 (EPAC1) (AID 1645881); note: nearly all actives have a fitted effect of over 75% in size; note: potency is the fitted concentration of half-maximal effect
# [3] = molecular target: Rap guanine nucleotide exchange factor 4 (Homo sapiens) (UniProt Q8WZA2); experiment: Confirmatory qHTS for antagonist of cAMP-regulated guanine nucleotide exchange factor 4 (EPAC2) (AID 1645885); note: nearly all actives have a fitted effect of over 25% in size; note: potency is the fitted concentration of half-maximal effect
# [4] = molecular target: Rap guanine nucleotide exchange factor 3 (Homo sapiens) (UniProt O95398); experiment: Counterscreen qHTS for antagonist of cAMP-regulated guanine nucleotide exchange factor 3 (EPAC1) (AID 1645888);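 note: fluorescence loss as bound BODIPY-GDP is released from Rap1B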
# In short: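 Rap1B–BODIPY-GDP (250 nM) with 50 uM GDP; compounds pin-transferred to 9.74 nM–152 uM final (activator) or from 7.32 nM upwards (inhibitor). Fluorescence Ex/Em 480/540 nm read at 5 and 30 min, then after adding cAMP or buffer, at room temperature.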
# [5] = AP1 Signaling Pathway (AID 357; active = well fitted curve in either direction with a large enough effect, not every such curve was filed as active); settings: ME-180 AP-1-bla reporter, EGF-induced, beta-lactamase ratio, 5 h; at 7.69 µM (top of the series) unless noted
# In short: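 ME-180 cells with beta-lactamase reporter under AP-1 response element, stimulated with EC50 EGF; compounds tested in titration series, 5 h at 37 °C. CCF4 substrate added 2.5 h at room temperature; 460/530 nm emission ratio gave %activity and AC50.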
# [6] = molecular target: Cytochrome P450 1A2 (Homo sapiens) (UniProt P05177); experiment: p450-cyp1a2 (AID 410; calls by dose curve; note: potency is the fitted concentration of half-maximal effect)
# In short: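 Luminescent readout of luciferin formed from Luciferin-ME by human CYP1A2; data normalized against complete inhibition by 57 uM furafylline. Enzyme 20nM, substrate 100uM at Km, 100mM KPO4 buffer, 60 min reaction at room temperature.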
# [7] = NFAT Signaling Pathway (AID 444; active = well fitted curve in either direction with a large enough effect, not every such curve was filed as active;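 note: carbachol stimulus at about its EC50 of 1 µM final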); settings: Jurkat NFAT-bla M1, carbachol, beta-lactamase ratio, 5 h; at 7.69 µM (top of the series) unless noted
# In short: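 Jurkat cells with NFAT-driven β-lactamase reporter and co-expressed M1 receptor, stimulated with carbachol (final 1 uM, ~EC50), compound titration, 5 h at 37 °C. CCF4 loaded 1 h at RT; 460/530 nm ratio gave %activity and AC50.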
# [8] = molecular target: Glucocorticoid receptor (Homo sapiens) (UniProt P04150); experiment: GR-GFP Redistribution (AID 450;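 active = compounds whose dose series gives a full or clear partial fitted curve of increased nuclear translocation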; note: potency is the fitted concentration of half-maximal effect); settings: U2OS GR-GFP nuclear translocation, laser cytometry, 2 h
# [9] = molecular target: Glucocorticoid receptor (Homo sapiens) (UniProt P04150); experiment: GR-EFC Redistribution (AID 451; calls by dose curve; note: potency is the fitted concentration of half-maximal effect); settings: CHO-K1 GR-EFC translocation, beta-gal luminescence, 2 h
# In short: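 CHO-K1 cells expressing nuclear EA and GR-ED fragments of b-gal; compounds titrated up to 46 uM final, 2 h at 37 C. GR nuclear translocation read as complemented b-gal luminescence after 1 h RT detection.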
# [10] = molecular target: Mitogen-activated protein kinase 10 (Mus musculus) (UniProt Q61831); experiment: JNK3 AlphaScreen Assay (AID 530; active = well fitted curve in either direction with a large enough effect, not every such curve was filed as active;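 note: kinase came from lysate of stimulated human HepG2 cells; signal reports phosphorylation of biotinylated GST-cJun 1-79 at Ser73 with 10 µM ATP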)
# In short: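 Pre-activated (IL-1β/TNFα) JNK3 in HepG2 lysates phosphorylates biotin-GST-cJun(1-79), 10 uM ATP; anti-phospho-cJun(Ser73) AlphaScreen read at room temperature, pH 7.6 Tris buffer. Compounds pre-incubated 15 min as titrations.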
# [11] = molecular target: Cytochrome P450 3A4 (Homo sapiens) (UniProt P08684); experiment: qHTS Assay for Inhibitors and Substrates of Cytochrome P450 3A4 (AID 884); note: nearly all actives have a fitted effect of over 50% in size
# In short: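 20 nM human CYP3A4 with 25 uM Luciferin-PPXE (at KM) in 200 mM KPO4, preincubated 10 min with compound; NADPH regeneration started a 60 min RT reaction. Luciferin detected by luminescence, normalized to 57 uM ketoconazole as full inhibition.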
# [12] = molecular target: Cytochrome P450 2D6 (Homo sapiens) (UniProt P10635); experiment: qHTS Assay for Inhibitors and Substrates of Cytochrome P450 2D6 (AID 891);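 note: luciferin methyl ether substrate demethylated by CYP2D6 with NADPH regeneration; nearly all actives have a fitted effect of over 60% in size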
# In short: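 Human CYP2D6 (5 nM) with 30 uM Luciferin-ME EGE (at Km) in 100 mM KPO4, compound preincubated 10 min, then NADPH regeneration system for 60 min at room temperature. Luciferin read by luminescence; normalized to 1.43 uM quinidine.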
# [13] = molecular target: Cytochrome P450 2C19 (Homo sapiens) (UniProt P33261); experiment: qHTS Assay for Inhibitors and Substrates of Cytochrome P450 2C19 (AID 899); note: potency is the fitted concentration of half-maximal effect; nearly all actives have a fitted effect of over 60% in size
# In short: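 Signal comes from luciferase acting on luciferin released by CYP2C19-mediated hydroxylation of Luciferin-H EGE, 10uM (KM). Assay mix: 5nM enzyme, 50mM KPO4; 60 min at 37C with NADPH regeneration. Data normalized against 57uM ketoconazole.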
# [14] = molecular target: Ubiquitin carboxyl-terminal hydrolase 1 (Homo sapiens) (UniProt O94782); experiment: Inhibitors of USP1/UAF1: Pilot qHTS (AID 504865);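 note: rhodamine fluorescence freed from ubiquitin-rhodamine substrate followed over time; top concentration of the series differs between compounds; nearly all actives have a fitted effect of over 35% in size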
# In short: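 Enzyme-free wells gave the negative control, while test wells held 1nM USP1/UAF1 preincubated with compound for 15 min at room temperature. Ub-Rho at 150nM final started the reaction, and fluorescence at 480/540 nm was recorded kinetically.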
# [15] = molecular target: Rap guanine nucleotide exchange factor 4 (Homo sapiens) (UniProt Q8WZA2); experiment: Confirmatory qHTS for agonist of cAMP-regulated guanine nucleotide exchange factor 4 (EPAC2) (AID 1645884);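 note: nucleotide exchange releases bodipy-GDP from Rap1 and this lowers its fluorescence; nearly all actives have a fitted effect of over 65% in size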
# Rap guanine nucleotide exchange factor 3 (Homo sapiens), sequence (O95398 whole entry, looked up): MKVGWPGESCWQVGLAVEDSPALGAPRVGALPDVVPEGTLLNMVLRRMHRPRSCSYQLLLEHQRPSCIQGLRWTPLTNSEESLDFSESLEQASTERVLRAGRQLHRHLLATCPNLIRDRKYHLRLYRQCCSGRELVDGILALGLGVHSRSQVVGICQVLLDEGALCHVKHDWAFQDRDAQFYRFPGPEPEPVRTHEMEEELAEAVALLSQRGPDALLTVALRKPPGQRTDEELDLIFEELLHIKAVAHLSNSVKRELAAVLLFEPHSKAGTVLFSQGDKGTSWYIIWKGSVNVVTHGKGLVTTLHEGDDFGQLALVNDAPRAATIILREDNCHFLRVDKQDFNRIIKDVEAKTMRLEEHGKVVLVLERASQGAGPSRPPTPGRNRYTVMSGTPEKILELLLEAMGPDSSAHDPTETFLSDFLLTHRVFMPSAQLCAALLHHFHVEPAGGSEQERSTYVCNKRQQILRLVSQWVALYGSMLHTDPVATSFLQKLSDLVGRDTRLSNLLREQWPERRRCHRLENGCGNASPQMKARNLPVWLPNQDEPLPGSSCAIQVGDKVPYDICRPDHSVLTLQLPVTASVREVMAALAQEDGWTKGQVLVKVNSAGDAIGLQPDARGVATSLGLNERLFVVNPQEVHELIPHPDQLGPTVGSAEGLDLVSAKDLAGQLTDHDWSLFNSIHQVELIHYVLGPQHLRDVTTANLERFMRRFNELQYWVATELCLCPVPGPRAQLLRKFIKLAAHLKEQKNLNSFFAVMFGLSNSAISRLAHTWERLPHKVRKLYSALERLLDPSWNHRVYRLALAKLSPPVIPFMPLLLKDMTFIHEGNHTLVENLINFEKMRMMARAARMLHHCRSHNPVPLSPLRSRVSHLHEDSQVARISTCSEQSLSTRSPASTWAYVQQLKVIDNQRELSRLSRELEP
# Rap guanine nucleotide exchange factor 4 (Homo sapiens), sequence (Q8WZA2 whole entry, looked up): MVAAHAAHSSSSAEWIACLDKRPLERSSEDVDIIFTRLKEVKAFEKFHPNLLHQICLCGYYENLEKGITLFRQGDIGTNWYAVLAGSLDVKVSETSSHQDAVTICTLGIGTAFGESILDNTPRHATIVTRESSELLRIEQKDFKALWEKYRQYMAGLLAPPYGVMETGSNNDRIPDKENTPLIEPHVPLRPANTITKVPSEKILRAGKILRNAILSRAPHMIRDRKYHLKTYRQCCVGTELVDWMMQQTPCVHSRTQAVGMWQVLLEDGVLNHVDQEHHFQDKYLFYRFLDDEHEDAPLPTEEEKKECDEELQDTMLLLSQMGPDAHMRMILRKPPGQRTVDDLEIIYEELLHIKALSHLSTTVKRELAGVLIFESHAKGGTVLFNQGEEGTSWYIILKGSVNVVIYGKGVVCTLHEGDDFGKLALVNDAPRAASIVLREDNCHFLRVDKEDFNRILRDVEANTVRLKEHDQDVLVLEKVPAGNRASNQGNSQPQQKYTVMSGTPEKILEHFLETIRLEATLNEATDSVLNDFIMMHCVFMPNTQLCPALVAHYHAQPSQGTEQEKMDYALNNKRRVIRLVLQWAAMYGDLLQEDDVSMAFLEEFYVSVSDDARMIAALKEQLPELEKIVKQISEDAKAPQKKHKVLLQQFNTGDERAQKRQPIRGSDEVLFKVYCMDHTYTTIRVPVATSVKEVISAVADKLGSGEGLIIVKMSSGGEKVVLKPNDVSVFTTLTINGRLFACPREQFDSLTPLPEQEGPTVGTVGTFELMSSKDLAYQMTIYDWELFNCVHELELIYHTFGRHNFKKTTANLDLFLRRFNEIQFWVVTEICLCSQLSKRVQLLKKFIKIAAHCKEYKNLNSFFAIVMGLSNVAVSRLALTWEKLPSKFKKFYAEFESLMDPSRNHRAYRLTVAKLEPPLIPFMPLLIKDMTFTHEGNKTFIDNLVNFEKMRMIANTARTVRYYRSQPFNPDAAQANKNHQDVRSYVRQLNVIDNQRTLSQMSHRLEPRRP
# Glucocorticoid receptor (Homo sapiens), sequence (P04150 whole entry, looked up, the tested form may be a part): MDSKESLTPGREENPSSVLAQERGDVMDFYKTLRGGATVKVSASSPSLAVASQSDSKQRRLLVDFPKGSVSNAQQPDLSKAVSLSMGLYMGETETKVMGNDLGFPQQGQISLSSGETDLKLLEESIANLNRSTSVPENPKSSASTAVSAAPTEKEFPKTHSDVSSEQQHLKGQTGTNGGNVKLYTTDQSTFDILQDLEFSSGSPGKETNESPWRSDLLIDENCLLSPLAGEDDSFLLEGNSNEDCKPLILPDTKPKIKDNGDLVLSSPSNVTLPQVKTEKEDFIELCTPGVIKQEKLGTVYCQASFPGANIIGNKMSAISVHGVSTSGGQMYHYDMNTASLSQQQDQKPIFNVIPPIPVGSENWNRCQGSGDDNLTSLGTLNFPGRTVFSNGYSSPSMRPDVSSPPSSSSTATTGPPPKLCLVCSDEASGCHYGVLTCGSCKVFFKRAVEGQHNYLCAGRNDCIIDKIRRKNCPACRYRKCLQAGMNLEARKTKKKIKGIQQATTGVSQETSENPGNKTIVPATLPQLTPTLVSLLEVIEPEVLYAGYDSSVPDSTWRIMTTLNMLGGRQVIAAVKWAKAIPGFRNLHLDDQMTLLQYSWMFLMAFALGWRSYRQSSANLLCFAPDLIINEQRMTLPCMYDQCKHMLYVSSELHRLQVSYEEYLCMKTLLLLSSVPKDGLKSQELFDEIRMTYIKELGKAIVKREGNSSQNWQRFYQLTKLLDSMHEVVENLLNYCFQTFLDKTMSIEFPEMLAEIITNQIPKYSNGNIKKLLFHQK
# Ubiquitin carboxyl-terminal hydrolase 1 (Homo sapiens), sequence (O94782 whole entry, looked up): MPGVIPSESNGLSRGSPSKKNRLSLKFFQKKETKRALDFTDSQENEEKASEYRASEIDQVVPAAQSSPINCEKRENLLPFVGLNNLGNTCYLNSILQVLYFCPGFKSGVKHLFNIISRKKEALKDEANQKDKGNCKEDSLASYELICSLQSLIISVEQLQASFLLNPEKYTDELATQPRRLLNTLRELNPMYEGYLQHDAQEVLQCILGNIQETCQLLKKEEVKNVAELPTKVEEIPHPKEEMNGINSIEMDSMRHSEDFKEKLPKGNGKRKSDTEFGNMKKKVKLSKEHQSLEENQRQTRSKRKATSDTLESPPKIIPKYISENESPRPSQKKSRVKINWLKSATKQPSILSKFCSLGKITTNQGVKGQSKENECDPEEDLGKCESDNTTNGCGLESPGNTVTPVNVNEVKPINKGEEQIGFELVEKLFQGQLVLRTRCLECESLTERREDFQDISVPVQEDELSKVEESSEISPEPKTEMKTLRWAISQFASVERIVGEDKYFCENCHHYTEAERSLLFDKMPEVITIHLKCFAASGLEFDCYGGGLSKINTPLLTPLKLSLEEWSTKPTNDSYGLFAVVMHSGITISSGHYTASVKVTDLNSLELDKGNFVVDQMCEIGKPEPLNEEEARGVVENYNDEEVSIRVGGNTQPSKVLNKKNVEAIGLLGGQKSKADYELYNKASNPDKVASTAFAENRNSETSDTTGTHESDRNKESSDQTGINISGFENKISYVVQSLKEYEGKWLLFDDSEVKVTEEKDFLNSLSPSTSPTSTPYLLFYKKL
# Cytochrome P450 2C19 (Homo sapiens), sequence (P33261 whole entry, looked up): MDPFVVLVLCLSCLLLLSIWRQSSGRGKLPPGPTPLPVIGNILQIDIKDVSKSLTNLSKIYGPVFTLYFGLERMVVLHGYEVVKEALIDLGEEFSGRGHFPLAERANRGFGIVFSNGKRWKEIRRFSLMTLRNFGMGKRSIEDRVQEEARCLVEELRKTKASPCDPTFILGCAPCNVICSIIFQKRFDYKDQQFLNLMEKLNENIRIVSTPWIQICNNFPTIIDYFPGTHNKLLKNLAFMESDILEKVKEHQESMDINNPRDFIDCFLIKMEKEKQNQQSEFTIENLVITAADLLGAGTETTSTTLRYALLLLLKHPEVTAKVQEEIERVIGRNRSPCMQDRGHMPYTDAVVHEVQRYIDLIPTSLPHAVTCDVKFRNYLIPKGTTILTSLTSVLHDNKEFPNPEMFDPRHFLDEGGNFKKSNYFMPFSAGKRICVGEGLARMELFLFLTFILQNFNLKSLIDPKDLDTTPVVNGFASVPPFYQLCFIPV
# Cytochrome P450 3A4 (Homo sapiens), sequence (P08684 whole entry, looked up): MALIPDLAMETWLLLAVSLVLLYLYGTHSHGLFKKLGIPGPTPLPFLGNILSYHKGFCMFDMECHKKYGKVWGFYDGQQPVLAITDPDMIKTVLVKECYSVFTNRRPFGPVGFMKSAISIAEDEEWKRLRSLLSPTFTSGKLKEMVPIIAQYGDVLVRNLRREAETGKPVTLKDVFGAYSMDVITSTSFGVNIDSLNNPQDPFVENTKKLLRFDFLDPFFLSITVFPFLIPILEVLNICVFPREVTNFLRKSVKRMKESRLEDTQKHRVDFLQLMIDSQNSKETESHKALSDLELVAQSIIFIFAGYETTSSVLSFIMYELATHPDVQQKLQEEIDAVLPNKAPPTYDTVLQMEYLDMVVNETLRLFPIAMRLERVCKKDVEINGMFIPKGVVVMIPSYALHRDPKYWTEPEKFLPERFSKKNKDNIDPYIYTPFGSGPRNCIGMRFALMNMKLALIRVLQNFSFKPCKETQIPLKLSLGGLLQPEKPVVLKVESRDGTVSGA
# Cytochrome P450 1A2 (Homo sapiens), sequence (P05177 whole entry, looked up): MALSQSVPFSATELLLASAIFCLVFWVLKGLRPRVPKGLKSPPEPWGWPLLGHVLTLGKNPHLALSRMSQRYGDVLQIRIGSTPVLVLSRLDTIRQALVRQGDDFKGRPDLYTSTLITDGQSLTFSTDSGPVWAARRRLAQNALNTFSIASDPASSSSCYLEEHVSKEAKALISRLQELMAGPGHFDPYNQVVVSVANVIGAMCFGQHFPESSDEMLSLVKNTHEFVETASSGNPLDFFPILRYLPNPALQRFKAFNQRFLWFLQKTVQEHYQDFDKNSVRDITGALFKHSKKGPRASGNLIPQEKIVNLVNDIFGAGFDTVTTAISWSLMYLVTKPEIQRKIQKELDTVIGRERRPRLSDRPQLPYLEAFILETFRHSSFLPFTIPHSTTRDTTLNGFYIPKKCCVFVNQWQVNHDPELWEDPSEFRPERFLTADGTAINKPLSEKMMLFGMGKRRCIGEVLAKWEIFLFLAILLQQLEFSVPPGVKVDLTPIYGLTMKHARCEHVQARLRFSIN
structure (smiles),measurement,setting,value
COc1cc(/C=N/NC(=O)c2cc(O)cc(O)c2)ccc1OC(=O)c1ccccc1,Potency,[1],33.8 µM (active)
same,Potency,[2],inactive
same,Potency,[3],3.38 µM (active)
same,Potency,[4],inactive
CCCCCCn1c(=O)[nH]c2nc3cc(N)c(C)cc3nc2c1=O,Potency,[1],inactive
same,Potency,[2],112 µM (active)
same,Potency,[3],inactive
same,Potency,[4],inactive
Cc1ccc(C)c(NC(=O)N2CCN3CCCCC3C2)c1 (centres undefined),Potency,[1],inactive
same,Potency,[2],inactive
same,Potency,[3],inactive
same,Potency,[4],inactive
Cc1ccccc1-c1ccc2ncnc(N3CCOCC3)c2c1,"activity change, negative = inhibition",[5],-27.7%
same,Potency,[6],1.26 µM (active)
same,"activity change, negative = inhibition",[7],20.5%
same,Potency,[8],> 46 µM
same,Potency,[9],> 46 µM
same,Potency,[10],inactive
same,Potency,[11],inactive
same,Potency,[12],inactive
same,Potency,[13],1.58 µM (active)
same,Potency,[14],inactive
same,Potency,[1],inactive
same,Potency,[2],inactive
same,Potency,[15],inactive
COc1ccc([N+](=O)[O-])cc1-c1nc2ccccc2nc1-c1ccccc1,Potency,[1],inactive
same,Potency,[2],inactive
same,Potency,[3],0.0301 µM (active)
same,Potency,[4],inactive
CCOc1ccc(-n2cnc3scc(-c4ccc(OC)c(OC)c4)c3c2=O)cc1,Potency,[1],inactive
same,Potency,[2],inactive
same,Potency,[3],inactive
same,Potency,[4],inactive
CCOc1ccccc1N1CCN(C(=O)c2cc3c(s2)CCC3)CC1,Potency,[1],inactive
same,Potency,[2],inactive
same,Potency,[3],inactive
same,Potency,[4],inactive
O=C1/C(=C\c2cccc(O)c2O)SC(=S)N1Cc1ccccc1,Potency,[1],75.7 µM (active)
same,Potency,[2],inactive
same,Potency,[3],inactive
same,Potency,[4],inactive
CCOc1ccc(NC(=O)CSc2nc(-c3cccc(Cl)c3)nc3c2Cc2c(CO)cnc(C)c2O3)cc1,Potency,[1],inactive
same,Potency,[2],inactive
same,Potency,[3],inactive
same,Potency,[4],inactive
CC(=O)c1ccccc1NC(=O)COC(=O)CSCC(=O)Nc1cc(C)on1,Potency,[1],inactive
same,Potency,[2],inactive
same,Potency,[3],inactive
same,Potency,[4],inactive
Cc1ccc(CNc2cc(C)nc3nc(-c4ccc(C)cc4)nn23)cc1,Potency,[1],inactive
same,Potency,[2],inactive
same,Potency,[3],inactive
same,Potency,[4],inactive
COCCOC(=O)c1c(-c2ccccc2)c(-c2ccccc2)nn(C)c1=O,Potency,[1],inactive
same,Potency,[2],inactive
same,Potency,[3],inactive
same,Potency,[4],inactive
CCOc1ccccc1NC(=O)c1ccccc1-c1ccccc1,Potency,[1],inactive
same,Potency,[2],inactive
same,Potency,[3],inactive
same,Potency,[4],inactive
Cc1oc2cc(Br)c(O)c(Br)c2c1C(=O)c1ccccc1,Potency,[1],inactive
same,Potency,[2],inactive
same,Potency,[3],inactive
same,Potency,[4],inactive
Cc1ccc(S(=O)c2ccc([N+](=O)[O-])c3nonc23)cc1 (centres undefined),Potency,[1],23.9 µM (active)
same,Potency,[2],inactive
same,Potency,[3],inactive
same,Potency,[4],inactive
O=C(N/N=C\c1c(O)ccc2ccccc12)c1ccc(S(=O)(=O)N2CCCCC2)cc1,Potency,[1],inactive
same,Potency,[2],44.7 µM (active)
same,Potency,[3],inactive
same,"activity change, negative = inhibition",[4],-15.1% [at 30.8 µM]
O=S(=O)(Nc1ccccc1N1CCCCC1)c1ccccc1,Potency,[1],inactive
same,Potency,[2],inactive
same,Potency,[3],inactive
same,Potency,[4],inactive
COc1ccc(C(=O)c2oc3ccccc3c2NC(=O)c2cc(=O)c3ccc(C)cc3o2)cc1Cl,Potency,[1],inactive
same,Potency,[2],inactive
same,outcome,[3],inactive [at 12.7 µM]
same,Potency,[4],inactive
Cc1ccccc1SCC(=O)Nc1cc(C(F)(F)F)ccc1N1CCOCC1,Potency,[1],inactive
same,Potency,[2],inactive
same,Potency,[3],2.39 µM (active)
same,Potency,[4],inactive
CCN(C(=O)c1sc2cc(OC)ccc2c1Cl)c1ccccc1,Potency,[1],inactive
same,Potency,[2],inactive
same,Potency,[3],inactive
same,Potency,[4],inactive
Cc1ccc(-c2noc(-c3nnn(CC(=O)Nc4cc(Cl)ccc4C)c3N)n2)cc1,Potency,[1],inactive
same,Potency,[2],inactive
same,outcome,[3],inactive [at 12.7 µM]
same,Potency,[4],inactive
Cc1cccc(Cn2c(-c3cccs3)nc3ccccc32)c1,Potency,[1],inactive
same,Potency,[2],inactive
same,Potency,[3],inactive
same,Potency,[4],inactive
COc1cc(SC)ccc1C(=O)NC1CCCc2ccccc21 (centres undefined),Potency,[1],inactive
same,Potency,[2],inactive
same,Potency,[3],30.1 µM (active)
same,Potency,[4],inactive
Cc1cccc(CNC(=O)c2ccc(-c3nc(CS(=O)(=O)c4ccccc4)c(C)o3)cc2)c1,Potency,[1],inactive
same,Potency,[2],inactive
same,Potency,[3],inactive
same,Potency,[4],inactive
O=C1CSC(c2ccc(Cl)cc2Cl)N1c1ccccn1 (centres undefined),Potency,[1],inactive
same,Potency,[2],inactive
same,Potency,[3],inactive
same,Potency,[4],inactive
COC(=O)c1c(SC)nc2ccccc2c1OCc1ccc(Cl)cc1,Potency,[1],inactive
same,Potency,[2],inactive
same,Potency,[3],inactive
same,Potency,[4],inactive
O=C(NCc1ccccc1F)c1ccc(CN2CC(=O)N3CCCCC3C2=O)cc1 (centres undefined),Potency,[1],inactive
same,Potency,[2],inactive
same,Potency,[3],inactive
same,Potency,[4],inactive
COC(=O)C1=C(C)N(c2ccc(OC)cc2)C(C)=C(C(=O)OC)C1c1ccccc1,Potency,[1],inactive
same,Potency,[2],inactive
same,Potency,[3],inactive
same,Potency,[4],inactive
COc1cc2c(cc1OC)C(c1cccc(Cl)c1)CC(=O)N2 (centres undefined),Potency,[1],inactive
same,Potency,[2],inactive
same,Potency,[3],inactive
same,Potency,[4],inactive
c1ccc(NN(Cc2ccccn2)c2ccccc2)cc1,Potency,[1],inactive
same,Potency,[2],inactive
same,Potency,[3],inactive
same,Potency,[4],inactive

# — PubChem BioAssay (NCATS)
